# Laboratory results from PubChem BioAssay (NCI).
# Values joined by “and” are separate entries in the source; they are usually repeats but may differ in a detail not shown here. Equal entries are not always repeated. Compounds without any hit were thinned out: in the full panel of roughly 83,000, 20% have a hit.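 Growth was measured after 48 h exposure to one concentration of compound in 96-well plates. Values under 10 count as active.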 Active and inactive are the calls of the source.
# What was measured:
# Test in all cases: NCI-60 one-dose screen, 48 h (100 = growth as untreated, 0 = no growth, -100 = all killed)
# Settings in all cases: 10 µM unless noted
# NCI-H23 lung = system: NCI-H23 lung
# NCI-H226 lung = system: NCI-H226 lung
# NCI-H322M lung = system: NCI-H322M lung
# HOP-62 NSCLC = system: HOP-62 NSCLC
# NCI-H460 lung = system: NCI-H460 lung
# HOP-92 NSCLC = system: HOP-92 NSCLC
# NCI-H522 lung = system: NCI-H522 lung
# A549/ATCC NSCLC = system: A549/ATCC NSCLC
# 786-0 renal = system: 786-0 renal
# COLO 205 colon = system: COLO 205 colon
# DU-145 prostate = system: DU-145 prostate
# K-562 leukemia = system: K-562 leukemia
# MALME-3M melanoma = system: MALME-3M melanoma
# MDA-MB-231 breast = system: MDA-MB-231 breast
# RXF 393 renal = system: RXF 393 renal
# SF-268 CNS = system: SF-268 CNS
# SF-295 CNS = system: SF-295 CNS
# SF-539 CNS = system: SF-539 CNS
# UACC-257 melanoma = system: UACC-257 melanoma
# M14 melanoma = system: M14 melanoma
Compound,growth (NCI-H23 lung),growth (NCI-H226 lung),growth (NCI-H322M lung),growth (HOP-62 NSCLC),growth (NCI-H460 lung),growth (HOP-92 NSCLC),growth (NCI-H522 lung),growth (A549/ATCC NSCLC),growth (786-0 renal),growth (COLO 205 colon),growth (DU-145 prostate),growth (K-562 leukemia),growth (MALME-3M melanoma),growth (MDA-MB-231 breast),growth (RXF 393 renal),growth (SF-268 CNS),growth (SF-295 CNS),growth (SF-539 CNS),growth (UACC-257 melanoma),growth (M14 melanoma)
O=C1N=c2ccccc2=C1c1sc(=S)n(C2CC(=O)N(c3ccc(Cl)cc3)C2=O)c1O (stereo not given),99.2% (inactive),92% (inactive),104% (inactive),93.2% (inactive),102% (inactive),98.6% (inactive),97.1% (inactive),107% (inactive),102% (inactive),118% (inactive),106% (inactive),94.4% (inactive),102% (inactive),101% (inactive),116% (inactive),102% (inactive),104% (inactive),101% (inactive),105% (inactive),98.7% (inactive)
[2H]C([2H])([2H])Oc1cc(F)ccc1/C=C/C(=O)/C=C(/C=C/c1ccc(F)cc1OC([2H])([2H])[2H])OB(F)F,26.2% (inactive),63.4% (inactive),82% (inactive),102% (inactive),49.7% (inactive),83.2% (inactive),31.4% (inactive),58.3% (inactive),44.3% (inactive),21.3% (inactive),30.5% (inactive),18% (inactive),33.1% (inactive),53% (inactive),1.06% (active),56.7% (inactive),59.5% (inactive),93.2% (inactive),48.9% (inactive),8.14% (active)
CC[C@H](C)[C@H](NC(=O)[C@H](CCCCN)NC(=O)[C@H](CCCCN)NC(=O)[C@@H](NC(=O)[C@@H](NC(=O)[C@@H](N)Cc1cnc[nH]1)[C@@H](C)CC)[C@@H](C)CC)C(=O)N[C@@H](CCCNC(=N)N)C(=O)N[C@H](C(=O)N[C@@H](Cc1c[nH]c2ccccc12)C(=O)N[C@@H](Cc1ccc(O)cc1)C(=O)N[C@@H](CCCNC(=N)N)C(=O)N[C@@H](CCCCN)C(=O)N[C@@H](C)C(=O)N[C@@H](Cc1c[nH]c2ccccc12)C(=O)N[C@@H](Cc1cnc[nH]1)C(=O)N[C@H](C(=O)N[C@@H](CC(C)C)C(=O)NCC(=O)N[C@@H](CCCCN)C(=O)N[C@H](C(N)=O)C(C)C)C(C)C)[C@@H](C)O,17.2% (inactive),29.8% (inactive),25.1% (inactive),35.9% (inactive),7.38% (active),56.7% (inactive),45.9% (inactive),39.2% (inactive),-28.3% (active),-54.8% (active),30.7% (inactive),67.9% (inactive),4.7% (active),10.9% (inactive),23.4% (inactive),-12.7% (active),24.5% (inactive),-12.2% (active),67.8% (inactive),-12% (active)
CCN(C(=O)N1CCN(c2cc3c(cc2F)c(=O)c(C(=O)O)cn3C2CC2)CC1)c1nc(-c2ccccc2)cs1,6.27% (active),20.9% (inactive),13.3% (inactive),36% (inactive),5.27% (active),-18.4% (active),-1.7% (active),12.4% (inactive),14.3% (inactive),64.1% (inactive),27.1% (inactive),13.8% (inactive),22.1% (inactive),5.26% (active),19.7% (inactive),25% (inactive),8.29% (active),8.47% (active),74.1% (inactive),22.9% (inactive)
C#Cc1cc(C(=O)Nc2ccc(CN3CCN(C)CC3)c(C(F)(F)F)c2)ccc1C,88.2% (inactive),83.6% (inactive),88.5% (inactive),88.5% (inactive),71.6% (inactive),58.5% (inactive),96.1% (inactive),70.8% (inactive),52.2% (inactive),56.3% (inactive),85.8% (inactive),7.97% (active),23.6% (inactive),59.2% (inactive),76.3% (inactive),82.5% (inactive),77% (inactive),44% (inactive),-32.9% (active),-70.4% (active)
Cn1c(=O)c2c(nc(Nc3cc(=O)[nH]c(=O)[nH]3)n2Cc2ccccc2)n(C)c1=O,91.5% (inactive),86.6% (inactive),97.9% (inactive),20.6% (inactive),2.91% (active),80.5% (inactive),4.24% (active),12.3% (inactive),102% (inactive),-2.38% (active),2.17% (active),87.5% (inactive),103% (inactive),99.7% (inactive),81.7% (inactive),24.9% (inactive),101% (inactive),94.2% (inactive),47.3% (inactive),91.8% (inactive)
OCCN1CCN(CC/C=C2\c3ccccc3Sc3ccc(Cl)cc32)CC1,50.7% (inactive) and 82.9% (inactive),88.2% (inactive) and 110% (inactive),83.1% (inactive),-34.7% (active) and -66.1% (active),2.77% (active) and -25% (active),10.9% (inactive) and -12.9% (active),37.9% (inactive) and 13.3% (inactive),60% (inactive) and 38.2% (inactive),38.6% (inactive),-75.6% (active) and -87.3% (active),17.1% (inactive) and 65% (inactive),-90.8% (active) and -68.9% (active),-53.2% (active),29.3% (inactive) and 44.8% (inactive),23.5% (inactive),51.7% (inactive) and 46.6% (inactive),47.6% (inactive) and 31% (inactive),31.8% (inactive) and 59.7% (inactive),-83.9% (active) and -94.1% (active),-98.7% (active) and -88.3% (active)
